Hits are enriched below; roughly 4.5% of the tested compounds scored in any of these assays.
DAX1 inh-1: inhibitors of human orphan nuclear receptor DAX1 (NR0B1) | P51843 | HEK293 Gal4-DAX1 luciferase reporter, luminescence | inhibition, % at 6.75 µM | actives 0.99% (n = 340,000);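 active = inhibition above the mean over all tested compounds plus 3 SD, cut at about 4.2% in these data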;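 also: inhibition shows as a rise in luminescence from relieved DAX1 repression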
Target sequence (P51843 207-470 limits assumed): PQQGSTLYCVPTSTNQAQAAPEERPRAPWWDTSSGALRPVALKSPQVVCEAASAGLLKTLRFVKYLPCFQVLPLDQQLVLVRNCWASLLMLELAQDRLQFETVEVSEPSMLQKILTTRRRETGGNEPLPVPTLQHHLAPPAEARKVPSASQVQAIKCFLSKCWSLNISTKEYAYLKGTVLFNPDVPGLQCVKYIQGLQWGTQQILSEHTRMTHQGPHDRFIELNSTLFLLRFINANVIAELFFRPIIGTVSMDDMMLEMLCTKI
hcDAF-12 act: H. contortus DAF-12 activation, primary screen; HEK293 hcDAF-12 lit1-tk-luc reporter, luminescence; 0% DMSO, 100% Δ7-dafachronic acid; activation, % at 6.8 µM; actives 1.4% (n = 370,000);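 active = activation above the mean of all tested compounds plus 3 SD, cut at about 5.5% in these data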
DAX1 inh-2: DAX1 (NR0B1) inhibition, primary screen; HEK293T StAR-luciferase reporter, SF-1/DAX-1 repression relief; inhibition, % at 6.8 µM; actives 1.1% (n = 370,000);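 active = inhibition above the mean over all tested compounds plus 3 SD, cut at about 3.6% in these data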;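 also: higher inhibition means more luminescence from relief of DAX-1 repression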
hgDAF12 agonist: hgDAF-12 agonism, primary luciferase screen. HEK293 GAL4-hgDAF12 UAS-luciferase reporter, agonist luminescence; normalized to butyrate control. activation, % at 6.8 µM. AID 687014. actives 1.8% (n = 370,000);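 active = activation above a cutoff set at the mean of all screened compounds plus 3 SD, cut at about 10% in these data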
FXN GAA850 act: increases GAA850 frataxin promoter reporter activity; HEK293 lucGAA850 FXN promoter luciferase reporter, 24 h; percent of 10 µM SAHA response; activation, % at 6 µM; actives 0.56% (n = 360,000);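 active = activation above the average of all compounds screened plus 3 SD, cutoff fixed separately per campaign, cut at about 7.5% in these data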
ssDAF-12 act: activates DAF-12 receptor from parasite S. stercoralis | activation, % at 6.8 µM | actives 1% (n = 370,000) | HEK293 ssDAF-12/GRIP1 lit1-tk-luc reporter, luminescence; % of 3 µM dafachronic acid response;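 active = activation above the mean over all tested compounds plus 3 SD, cut at about 0.9% in these data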
hgDAF12 conf: hgDAF-12 agonism, confirmation assay | actives 80% (n = 3,300) | activation, % at 6.8 µM | shares compounds with hgDAF12 agonist | AID 743050 | HEK293 GAL4-hgDAF12 luciferase reporter, agonist mode; percent of butyrate response;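 active = mean activation over triplicate wells above the hit cutoff derived from the earlier primary screen, cut at about 11% in these data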
LXR ag 2: activates human LXR-beta, counter-screen for DAF-12 agonists | shares compounds with hgDAF12 agonist | 3,300 tested, under 10 active | AID 743051 | activation, % at 6.8 µM | HEK293 Gal4-LXR luciferase reporter, 24 h;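 active = mean activation of the triplicate above a set limit carried over from the primary screen, none filed active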
Of the large screens only hits and unclear results are named; the others gave an inactive call (follow-up assays come after a bar, where shown).

CCCN1CCCCC(NC(=O)c2cccs2)C1=O (stereo not given)	none (no result: DAX1 inh-1, FXN GAA850 act)
Cc1nc2ccc(NC(=O)c3cc(F)cc(F)c3)cc2c(=O)[nH]1	none (no result: DAX1 inh-1, FXN GAA850 act)
Nc1nc2ccccc2n1C(=O)c1cccs1	hgDAF12 agonist 15, ssDAF-12 act 1.0 | hgDAF12 conf 13 | LXR ag 2 inactive
Cc1ccccc1NC(=O)CSc1cn[nH]n1	none
COC1=C[C@H](C(=O)NC2CCN(Cc3ccccc3)CC2)[C@@]2(C)Cc3ccccc3[C@H]2CC1=O	none (no result: DAX1 inh-1, FXN GAA850 act)
CCOc1ccc(CNC(=O)CN2C(=O)CSc3ccc(S(=O)(=O)N4CCOCC4)cc32)cc1OC	none
O=C(CSc1nnc(NC2CCCCC2)s1)Nc1ccc2c(c1)C(=O)c1ccccc1C2=O	DAX1 inh-1 12, hgDAF12 agonist 14 | hgDAF12 conf 14 | LXR ag 2 inactive
CNc1ncc(C(=O)c2ccc(Br)cc2)s1	hgDAF12 agonist 26 | hgDAF12 conf 16 | LXR ag 2 inactive
CCC1CCCCN1C(=O)CCNC(=O)Cn1cnc2ccccc2c1=O (stereo not given)	none
Cc1nc2ccc(Oc3ccccc3)cc2s1	none
CCCC(CCC)=NNC(=O)c1ccccc1F	hgDAF12 agonist 16 | hgDAF12 conf inactive | LXR ag 2 inactive
CC(=O)Nc1ccccc1	none
N#CC1CC(c2ccccc2)=NN1c1ccccc1[N+](=O)[O-] (stereo not given)	hgDAF12 agonist 16 | hgDAF12 conf 13 | LXR ag 2 inactive
CC(C)COC(=O)N(C)C[C@@H]1OCc2cnnn2CCCC(=O)N([C@H](C)CO)C[C@H]1C	none
O=C(O)c1ccc(NC(=S)N2CCCCC2)cc1	none
CC(=O)c1ccc(NC(=O)C2CC(=O)N(Cc3ccccc3)C2)cc1 (stereo not given)	hgDAF12 agonist 14 | hgDAF12 conf inactive | LXR ag 2 inactive
NS(=O)(=O)c1ccc(C(=O)Nc2ccc(-c3nc4cccnc4s3)cc2)cc1	hgDAF12 agonist 14 | hgDAF12 conf 14 | LXR ag 2 inactive
Cc1ccc(Nc2nnc(SCC(=O)Nc3cccnc3Cl)s2)cc1C	hgDAF12 agonist 14 | hgDAF12 conf inactive | LXR ag 2 inactive
Cc1nnc(NC(=O)CSc2nnc(C)n2Cc2ccccc2)s1	none
C/C(CC(=O)Nc1ccc(C)c(Cl)c1)=N\NC(=O)c1ccccn1	hgDAF12 agonist 14 | hgDAF12 conf inactive | LXR ag 2 inactive
Cc1c2cc[n+](CCN3CCCCC3)cc2c(C)c2c1[nH]c1ccc(O)cc12	none (no result: hcDAF-12 act, DAX1 inh-2, hgDAF12 agonist, ssDAF-12 act)
COc1ccc(-c2nnc(NC(=O)C3CCCO3)s2)cc1 (stereo not given)	none
CN(C)c1cccc(C(=O)Nc2nc3ccccc3[nH]2)c1	hgDAF12 agonist 15 | hgDAF12 conf inactive | LXR ag 2 inactive
COc1ccc(CN2CC(=O)N3[C@H]4c5ccccc5OC[C@@H]4[C@H](c4ccccc4)[C@]3(C)C2=O)cc1	none
CCCn1c(C)cc(C(=O)COc2ncnc3sccc23)c1C	hgDAF12 agonist 14 | hgDAF12 conf 13 | LXR ag 2 inactive
CCOC(=O)C1CCN(C(=O)C(C)(C)NC(=O)Nc2ccc(N(C)C)cc2)CC1	none (no result: DAX1 inh-1, DAX1 inh-2, FXN GAA850 act)
CC(=O)Nc1ccc(N=Nc2ccccc2)cc1	DAX1 inh-2 4.2, hgDAF12 agonist 16 | hgDAF12 conf 15 | LXR ag 2 inactive
C=CC[C@H](CC(=O)NCCO)C(=O)NC[C@@H](OC(=O)[C@@H](CC=C)CC(=O)OC(C)(C)C)c1ccccc1	none
O=C(CSc1nnc(-c2ccncc2)n1-c1ccc(Br)cc1)c1ccccc1	none (no result: DAX1 inh-1, FXN GAA850 act)
COC(=O)[C@]12C[C@H](CC(=O)NCc3cccc(C(F)(F)F)c3)C(=O)N(Cc3ccc(Cl)cc3Cl)C1=C[C@H](C(C)(C)C)O[C@@H]2C	none (no result: DAX1 inh-1, FXN GAA850 act)
CCOC(=O)Nc1ccc2nc(-c3cscn3)[nH]c2c1	hgDAF12 agonist 16 | hgDAF12 conf 14 | LXR ag 2 inactive
COc1ccc(C=C(C(=O)c2ccccc2)C(=O)c2ccccc2)cc1	hgDAF12 agonist 14 (no result: DAX1 inh-1, FXN GAA850 act) | hgDAF12 conf 11 | LXR ag 2 inactive
CCC[C@H]1[C@@H](NCc2ccccc2)CC[C@@]23CCCN2C(=O)CCC[C@@H]13	none (no result: DAX1 inh-1, DAX1 inh-2, FXN GAA850 act)
COC1=C/C(=C/c2c(N)n3nc(-c4ccc(C)cc4)sc3nc2=O)C=CC1=O	hcDAF-12 act 6.2, hgDAF12 agonist 13 | hgDAF12 conf inactive | LXR ag 2 inactive
COc1ccc(S(=O)(=O)N(C)C)cc1NCC(=O)Nc1ccc(Br)c(C)c1	none
O=C(O)CCC(=O)Nc1ccccc1C(=O)NCCc1ccccc1	hcDAF-12 act 5.9, hgDAF12 agonist 19 | hgDAF12 conf inactive | LXR ag 2 inactive
Cc1nc(-c2ccc(O)c(O)c2)cs1	none
Fc1ccccc1-c1nc2ccccc2[nH]1	DAX1 inh-1 4.9, hgDAF12 agonist 15 | hgDAF12 conf 12 | LXR ag 2 inactive
COc1ccc(NC(=O)CSC2CCCCC2)cc1	hgDAF12 agonist 23 | hgDAF12 conf 15 | LXR ag 2 inactive
COc1ccc(COc2ccc3ccc(=O)oc3c2)cc1	hgDAF12 agonist 20 | hgDAF12 conf 14 | LXR ag 2 inactive
O=C(NNC1=NCCCCC1)Nc1cccc(Cl)c1	hgDAF12 agonist 19 | hgDAF12 conf 18 | LXR ag 2 inactive
COc1ccc(C=NNC(=O)NN=Cc2ccc(OC)c(OC)c2)cc1OC	DAX1 inh-1 5.0, hgDAF12 agonist 13 | hgDAF12 conf inactive | LXR ag 2 inactive
CCc1ccc(-c2cc(C(=O)N/N=C/c3ccco3)[nH]n2)cc1	hgDAF12 agonist 14 | hgDAF12 conf inactive | LXR ag 2 inactive
N/C(=N\OC(=O)c1ccc(Br)o1)c1cccnc1	hgDAF12 agonist 14 | hgDAF12 conf inactive | LXR ag 2 inactive
Cc1ccc(NC(=O)C(=O)N2CCCC2)cc1Cl	hgDAF12 agonist 15 | hgDAF12 conf 13 | LXR ag 2 inactive
CC(=O)Oc1ccccc1-c1nc(/C=C/c2ccccc2)no1	hcDAF-12 act 6.3, hgDAF12 agonist 17 | hgDAF12 conf 18 | LXR ag 2 inactive
C=CCn1c(COc2ccccc2)nnc1SCc1ccc(C#N)cc1	none
c1ccc(-c2csc(-c3ccncc3)n2)cc1	none
Cc1cc(/C=N/NC(=O)c2ccccc2F)c(C)n1-c1ccccc1	hgDAF12 agonist 14 | hgDAF12 conf 17 | LXR ag 2 inactive
O=C(N/N=C/c1c(Cl)cccc1Cl)c1ccc(F)cc1	none
